According to PubChem BioAssay (NCATS):
Where “and” joins values, the source holds several entries; their conditions need not be identical. Equal entries are not always repeated. Records with an inconclusive call do not appear. Calls of active or inactive are those of the source. Unless noted, the call rests on the fitted dose curve; in most records, active means well fitted curve in the direction sought with a large enough effect; inconclusive means small, poorly fitted or top-dose-only effect, or another doubt; inactive means no such curve, though single readings can be large; an effect the other way counts as inactive or inconclusive.

Legend:
[1] = qHTS for compounds that reverse cellular toxicity of Amyloid beta (A-beta) peptide in yeast: LOPAC Validation Assay (AID 720559);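 further: plate controls were DMSO for no effect and equimolar ferric chloride plus clioquinol rescue for full effect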
How it was run: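 Medium dispensed, compounds pinned, A-beta yeast suspension added; plates held at 30 C for 48 hr; absorbance measured at 600 nm to gauge growth; values scaled between DMSO and FeCl3/clioquinol (equimolar) controls.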

[2] = qHTS for Activators of Parkin Expression: LOPAC Validation Assay (NLuc Reporter) (AID 720572)
How it was run: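 Parkin promoter-driven FLuc/NLuc neuronal reporter cells; 24 h plating, 7-pt dose response, 24 h at 37 C/5% CO2; FLuc then NanoLuc reagent, 10 min each, luminescence; DMSO/positive control normalized.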

[3] = qHTS for Activators of Parkin Expression: LOPAC Validation Assay (FLuc Reporter) (AID 720573)
How it was run: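 Cells seeded, 24 h; compounds pinned, 7-pt dose response; 24 h at 37 C/5% CO2; volume reduced; FLuc reagent 10 min RT; luminescence read. Normalization: DMSO = 0, positive control = 100%.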

[4] = biological target: T1, Hexokinase-4 (Homo sapiens) + Glucokinase regulatory protein (Homo sapiens) (UniProt P35557+Q14397); experiment: qHTS assay for inhibitors of recombinant human GCK-GKRP interaction: Diaphorase-coupled assay (AID 743205)
T1 sequence (P35557 whole entry, looked up): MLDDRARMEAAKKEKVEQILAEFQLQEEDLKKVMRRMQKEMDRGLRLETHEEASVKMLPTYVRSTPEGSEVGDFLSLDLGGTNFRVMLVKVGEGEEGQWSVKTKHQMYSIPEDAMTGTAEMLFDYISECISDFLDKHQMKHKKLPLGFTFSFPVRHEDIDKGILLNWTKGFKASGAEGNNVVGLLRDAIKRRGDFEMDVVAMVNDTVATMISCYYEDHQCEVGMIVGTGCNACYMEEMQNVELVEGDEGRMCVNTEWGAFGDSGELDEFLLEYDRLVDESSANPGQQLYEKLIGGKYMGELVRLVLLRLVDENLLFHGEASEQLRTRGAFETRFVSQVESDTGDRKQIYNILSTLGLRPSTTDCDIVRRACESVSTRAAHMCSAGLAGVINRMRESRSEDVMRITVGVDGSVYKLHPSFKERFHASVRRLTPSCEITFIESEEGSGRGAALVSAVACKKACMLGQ
T1 sequence (Q14397 whole entry, looked up): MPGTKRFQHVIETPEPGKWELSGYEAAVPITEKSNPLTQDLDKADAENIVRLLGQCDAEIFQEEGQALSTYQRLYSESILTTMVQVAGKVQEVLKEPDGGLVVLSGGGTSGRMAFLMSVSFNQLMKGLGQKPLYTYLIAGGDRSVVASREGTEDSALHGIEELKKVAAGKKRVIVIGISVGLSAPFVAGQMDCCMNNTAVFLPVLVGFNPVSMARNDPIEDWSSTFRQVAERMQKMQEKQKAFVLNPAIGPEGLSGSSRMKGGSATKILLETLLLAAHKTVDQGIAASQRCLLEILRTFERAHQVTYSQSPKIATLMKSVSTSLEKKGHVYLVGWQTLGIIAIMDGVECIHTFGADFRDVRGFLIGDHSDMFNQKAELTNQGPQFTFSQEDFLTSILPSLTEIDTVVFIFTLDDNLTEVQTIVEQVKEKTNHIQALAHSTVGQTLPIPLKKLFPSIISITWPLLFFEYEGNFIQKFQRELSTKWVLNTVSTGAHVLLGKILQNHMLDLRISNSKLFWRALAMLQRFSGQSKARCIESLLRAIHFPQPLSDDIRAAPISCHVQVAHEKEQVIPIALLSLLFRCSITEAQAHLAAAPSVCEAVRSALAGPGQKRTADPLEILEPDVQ
How it was run: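 25 mM Hepes pH 7.6, 5 mM glucose, 0.4 mM ATP, 4 U/ml G6PDH; 10 nM each GST-GCK/FLAG-GKRP. Kinetic fluorescence read, 1/min × 30 min. Normalized: DMSO ± enzyme = max/min.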

[5] = biological target: T1, Hexokinase-4 (Homo sapiens) + Glucokinase regulatory protein (Homo sapiens); experiment: qHTS assay for inhibitors of recombinant human GCK-GKRP interaction: ADP-Glo assay (AID 743206);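 further: plate controls were DMSO plus enzyme for no effect and no enzyme for full effect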
How it was run: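 GST-GCK and FLAG-GKRP (15 nM each in the dispensed mix, with 2 uM S6P) react with 0.4 mM ATP and 5 mM glucose (final) in Hepes pH 7.6 for 60 min at room temperature. ADP is measured by ADP-Glo luminescence.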

[6] = biological target: Arylsulfatase A (Homo sapiens) (UniProt P15289); experiment: qHTS screen for enhancers of Arylsulfatase A (ASA1): LOPAC Validation Assay (AID 720538); settings: outcome: dose series up to 57.5 µM
Sequence of Arylsulfatase A (Homo sapiens) (P15289 whole entry, looked up): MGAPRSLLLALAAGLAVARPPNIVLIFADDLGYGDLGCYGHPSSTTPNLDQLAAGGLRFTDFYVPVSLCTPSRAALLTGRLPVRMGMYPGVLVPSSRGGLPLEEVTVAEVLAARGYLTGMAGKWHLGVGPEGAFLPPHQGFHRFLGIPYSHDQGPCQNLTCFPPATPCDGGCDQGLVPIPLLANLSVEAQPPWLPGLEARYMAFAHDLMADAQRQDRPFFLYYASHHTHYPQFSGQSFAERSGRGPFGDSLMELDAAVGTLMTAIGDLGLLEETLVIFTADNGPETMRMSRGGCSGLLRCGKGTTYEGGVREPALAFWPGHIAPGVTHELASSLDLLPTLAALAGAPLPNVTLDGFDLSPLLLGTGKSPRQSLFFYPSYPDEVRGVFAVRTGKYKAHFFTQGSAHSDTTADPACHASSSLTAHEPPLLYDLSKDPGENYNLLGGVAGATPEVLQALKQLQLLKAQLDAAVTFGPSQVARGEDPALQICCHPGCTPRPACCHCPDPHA
How it was run: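 MLD patient fibroblasts (SV40, ASA-I179S), 1536-well; adhere 6 hrs; cpd 48h, 37 degree C, 5% CO2; pNCS 0.5mM final in lysis buffer, 14h RT; stop 1N NaOH final; fluor. Ex525/Em598.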

[7] = biological target: T1, Hexokinase-4 (Homo sapiens) + Glucokinase regulatory protein (Homo sapiens); experiment: qHTS assay for inhibitors of recombinant human GCK-GKRP interaction: HTRF assay (AID 743207);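 further: 0% = DMSO with GCK present and -100% = DMSO wells lacking GCK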
How it was run: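 5 nM GST-GCK + 5 nM FLAG-GKRP + 2 uM S6P, pH 7.1 buffer (25 mM Hepes, 2 mM MgCl2, 25 mM KCl, 1 mM DTT, Tween/BSA); pin-transferred cpd; anti-FLAG XL665/anti-GST K; 60 min RT; HTRF.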

[8] = qHTS Assay for Identifying Gametocytocidal Compounds (AID 743244); further: potency means the concentration at half of the fitted maximal effect;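 on max response: on the % scale 0 is the no-effect control and ±100 the full control effect; actives lower the fluorescent signal which means gametocytes are killed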; settings: P. falciparum 3D7 stage III-V gametocytes, alamarBlue, 72 h; max response: stronger effect = lower value
How it was run: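 A resazurin-based viability read-out was applied to mature P. falciparum gametocytes: 72 h compound treatment, then 24 h dye incubation, with falling fluorescence signalling gametocytocidal effect.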

[9] = qHTS profiling for inhibitors of Plasmodium falciparum (3D7) proliferation (AID 743322; call rule not given here;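 further: infected erythrocytes exposed to compound for 72 h before lysis; 100% = DMSO vehicle wells and 0% = 0.29 µM artemisinin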); settings: P. falciparum 3D7 proliferation; at 28.7 µM (top of the series) unless noted
How it was run: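 Erythrocytes infected with P. falciparum (0.3% parasitemia, 2.5% hematocrit) incubated with compounds 72 h at 37 C, 5% CO2. Lysis with saponin/Triton buffer containing SYBR Green I, overnight at room temperature in the dark; DNA fluorescence (485/535 nm) normalised to 0.29 uM artemisinin and DMSO.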

[10] = qHTS profiling for inhibitors of Plasmodium falciparum (DD2) proliferation (AID 743323; call rule not given here); settings: lower = more inhibition; at 28.7 µM (top of the series) unless noted
How it was run: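 SYBR Green fluorescence (ex 485, em 535 nm) of lysed cultures gives parasite DNA content; wells normalized to artemisinin (0.29 uM) and DMSO controls. Infected red cells: 0.3% parasitemia, 2.5% hematocrit, 72 h, 37 C.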

Cc1c(C(=O)c2cccc3ccccc23)c2cccc3c2n1[C@H](CN1CCOCC1)CO3
inactive: outcome [1] | outcome [2] | outcome [3] | outcome [4] | outcome [5]

NC1CC1c1ccccc1 (centres undefined)
inactive: outcome [6] | outcome [1] | outcome [2] | outcome [3] | outcome [4] | outcome [5] | outcome [7] | max response [8] 14.3%

CCCN1CCC[C@H](c2cccc(O)c2)C1
inactive: outcome [1] | outcome [2] | outcome [3] | outcome [4] | outcome [5] | outcome [7] | max response [8] -8.29% and 20.7%

C[C@@H](N)Cc1cnc[nH]1
inactive: outcome [6] | outcome [1] | outcome [2] | outcome [3] | outcome [4] | outcome [5] | outcome [7] | max response [8] 1.66%

CCCN(CCC)[C@@H]1CCc2ccc(O)cc2C1
inactive: outcome [6] | outcome [1] | outcome [2] | outcome [3] | outcome [4] | outcome [5] | outcome [7] | max response [8] 10.7%

C[C@]12CCC3C(CC[C@H]4C[C@H](O)CC[C@]34C)C1CC[C@@H]2C(=O)CO (some centres undefined)
inactive: outcome [6] inactive; inhibitor; fitted 2.3934 uM | outcome [1] | outcome [2] | outcome [3] | outcome [4] | outcome [5] | outcome [7] | max response [8] 12.3%

C#CCOC(=O)C1=CCCN(C)C1
inactive: outcome [6] | outcome [1] | outcome [2] | outcome [3] | outcome [4] | outcome [5] | outcome [7] | max response [8] 10.6%

NC(N)=NOCCC(N)C(=O)O (centres undefined)
inactive: outcome [6] inactive; inhibitor; fitted 2.3934 uM | outcome [1] | outcome [2] | outcome [3] | outcome [4] | outcome [5] | outcome [7] | max response [8] 10.4%

CC(C)Oc1cccnc1N(C)C1CCN(Cc2ccccc2)CC1
inactive: outcome [6] | outcome [1] | outcome [2] | outcome [3] | outcome [4] | outcome [5] | outcome [7] | max response [8] -6.11%

CS(=N)(=O)CC[C@H](N)C(=O)O (some centres undefined)
inactive: outcome [6] | outcome [1] | outcome [2] | outcome [3] | outcome [4] | outcome [5] | outcome [7] | max response [8] -10.6%

CNCCc1ccc(O)c(O)c1
inactive: outcome [1] | outcome [2] | outcome [3] | outcome [4] | outcome [5] | outcome [7]

CCCCc1ccc(C(=O)O)nc1
inactive: outcome [6] | outcome [1] | outcome [2] | outcome [3] | outcome [4] | outcome [5] | outcome [7] | max response [8] 4.22% and 15%

CC(=O)[C@H]1CCC2C3CC[C@H]4C[C@H](O)CC[C@]4(C)C3CC[C@@]21C (some centres undefined)
inactive: outcome [6] | outcome [1] | outcome [2] | outcome [3] | outcome [4] | outcome [5] | outcome [7] | max response [8] 27.5%

NC(=NCCC[C@H](N)C(=O)O)N[N+](=O)[O-]
inactive: outcome [6] | outcome [1] | outcome [2] | outcome [3] | outcome [4] | outcome [5] | outcome [7] | max response [8] 11.8%

NC(=O)CN1CC(O)CC1=O (centres undefined)
inactive: outcome [6] | outcome [1] | outcome [2] | outcome [3] | outcome [4] | outcome [5] | outcome [7] | max response [8] -2.78% and 8.87%

C/C=C(/C)C(=O)O[C@H]1C(C)=C2[C@H]([C@@H]1OC(=O)CCCCCCC)[C@@](C)(OC(C)=O)C[C@H](OC(=O)CCC)[C@@]1(O)[C@H]2OC(=O)[C@@]1(C)O
1.02%: activity, percent of control [10]
-0.149%: remaining parasite growth % (stronger effect = lower value) [9]
inactive: outcome [6] | outcome [1] | outcome [2] | outcome [3] | outcome [4] | outcome [5] | outcome [7]

COc1cc(C(O)CN)ccc1O (centres undefined)
inactive: outcome [6] | outcome [1] | outcome [2] | outcome [3] | outcome [4] | outcome [5] | outcome [7] | max response [8] 2.34%

CCCN1CCO[C@@H]2c3cc(O)ccc3OC[C@H]21
inactive: outcome [6] | outcome [1] | outcome [2] | outcome [3] | outcome [4] | outcome [5] | outcome [7] | max response [8] -5.59% and 5.71%

C[N+]1(C)C2CCC1CC(OC(=O)C(CO)c1ccccc1)C2 (centres undefined)
inactive: outcome [6] | outcome [1] | outcome [2] | outcome [3] | outcome [4] | outcome [5] | outcome [7] | max response [8] 23.1% and 28.3%

CC[C@H](CO)Nc1nc(NCc2ccccc2)c2ncn(C(C)C)c2n1
50.4%: activity, percent of control [10]
61.3%: remaining parasite growth % (stronger effect = lower value) [9]

CC(C)NCC(O)c1ccc([N+](=O)[O-])cc1 (centres undefined)
inactive: max response [8] -16.1%

CC[N+]1(CCOC(=O)C(O)(c2ccccc2)c2ccccc2)CCCCC1
inactive: max response [8] 2.2%

CC(C)[C@H]1C(=O)N[C@H](CO)Cc2c[nH]c3cccc(c23)N1C
107%: remaining parasite growth % (stronger effect = lower value) [9]
97.3%: activity, percent of control [10]

C[C@@H]1O[C@H](C[N+](C)(C)C)C[C@H]1O
inactive: outcome [1] | outcome [2] | outcome [3] | outcome [4] | outcome [5] | outcome [7] | max response [8] 7.91%

O=C1C(I)=CC(=C(c2cc(I)c(O)c(I)c2)c2ccccc2C(=O)O)C=C1I
inactive: max response [8] 4.96% and 16.9%

C[C@@]12O[C@@H](C[C@]1(O)CO)n1c3ccccc3c3c4c(c5c6ccccc6n2c5c31)CNC4=O
active: Potency [8] 5.9 µM

CC(C)(C)c1[nH]cnc1C=c1[nH]c(=O)c(=Cc2ccccc2)[nH]c1=O
49.6%: activity, percent of control [10]
58.1%: remaining parasite growth % (stronger effect = lower value) [9]
